NR3A LBD binder = modulates the human NR3A ligand-binding domain; AID 1259313; 2.5% of 340,000 active; NR3A LBD differential scanning fluorimetry, Tm shift; 0% = protein alone, 100% = glycine-bound protein; Tm shift relative to glycine control, % at 25 µM;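 active = melting temperature shift of at least 10% of the positive control shift, at one fixed dose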
ADAM10 inh = inhibitors of human ADAM10; O14672; 0.62% of 370,000 active; recombinant ADAM10, EDANS/DABCYL FRET peptide cleavage, 3 h; inhibition, % at 7 µM; AID 720582;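 active = inhibition above a per-campaign cutoff equal to the mean of compounds falling between control-based bounds plus 3 SD, cut at about 20% in these data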;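 note: 0% = DMSO wells while the 100% control is not disclosed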
Target sequence (O14672 214-748 limits assumed): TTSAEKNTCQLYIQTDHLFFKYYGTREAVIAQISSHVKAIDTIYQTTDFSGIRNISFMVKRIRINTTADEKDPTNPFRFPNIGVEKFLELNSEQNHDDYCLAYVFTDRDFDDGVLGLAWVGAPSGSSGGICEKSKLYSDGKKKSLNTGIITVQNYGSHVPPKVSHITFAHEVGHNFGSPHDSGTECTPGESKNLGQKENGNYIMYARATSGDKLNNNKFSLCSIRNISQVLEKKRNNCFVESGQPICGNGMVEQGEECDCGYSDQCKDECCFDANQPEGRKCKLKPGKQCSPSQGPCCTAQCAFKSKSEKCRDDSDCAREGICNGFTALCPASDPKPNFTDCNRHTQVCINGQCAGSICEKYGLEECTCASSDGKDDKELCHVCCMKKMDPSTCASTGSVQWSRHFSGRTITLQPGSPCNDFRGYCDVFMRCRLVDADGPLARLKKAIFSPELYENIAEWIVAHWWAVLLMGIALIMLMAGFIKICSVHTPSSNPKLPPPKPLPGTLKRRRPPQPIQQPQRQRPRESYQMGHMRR
KLK7 zymogen act = activates the human kallikrein-7 zymogen | P49862 | purified proKLK7, EDANS-DABCYL substrate fluorescence; 100% is mature enzyme control, 0% vehicle | 0.9% of 370,000 active | activation, % at 7 µM;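 active = activation above the mean of all tested compounds plus 3 SD, computed per campaign excluding outliers beyond control limits, cut at about 13% in these data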
FAS TE block = inhibitors of human fatty acid synthase thioesterase domain | 0.67% of 360,000 active | AID 602261 | recombinant FAS-TE, OMFH fluorogenic substrate, fluorescence endpoint | P49327 | inhibition, % at 15 µM;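 active = compounds whose normalised, plate-corrected inhibition of enzyme fluorescence in the single-dose primary screen is 50% or more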;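 note: 0% = DMSO with enzyme and 100% = substrate without enzyme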
ADAM17 inh = ADAM17 inhibition, QFRET primary screen; inhibition, % at 6.95 µM; 0.83% of 370,000 active; recombinant ADAM17, EDANS/DABCYL FRET peptide cleavage; P78536;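 active = inhibition above the mean of compounds lying between control limits plus 3 SD, set per campaign, cut at about 8.5% in these data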;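 note: 0% = DMSO-only wells as the low control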
ADAM10 confirm = confirmation of inhibitors of human ADAM10; shares compounds with ADAM10 inh; ADAM10 QFRET peptide cleavage, EDANS fluorescence; inhibition, % at 6.95 µM; 1% of 2,100 active;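 active = inhibition above about 20% chosen separately for each screening run, limit read from the data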;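 note: 0% = DMSO wells and 100% = marimastat wells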
ADAM17 counter = ADAM17 inhibition, counter-screen for ADAM10 exosite hits; shares compounds with ADAM10 inh; ADAM17 QFRET peptide cleavage, EDANS fluorescence; inhibition, % at 6.95 µM; 0.5% of 2,100 active; AID 743214;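 active = mean triplicate inhibition above the solvent-only control wells' mean plus 3 SD, cut at about 12% in these data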;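 note: 0% = DMSO wells and 100% = marimastat wells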
ADAM10 counter = counter-screen for ADAM17 exosite inhibitors: inhibitors of human ADAM10 | 47% of 2,900 active | shares compounds with ADAM17 inh | recombinant ADAM10, EDANS/DABCYL FRET peptide cleavage, 3 h | inhibition, % at 6.95 µM;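 active = mean inhibition over the triplicate runs exceeds the activity threshold set in the earlier primary screen, cut at about 20% in these data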;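 note: 0% = DMSO wells and 100% = marimastat wells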
ADAM17 confirm = confirmation of inhibitors of human ADAM17; shares compounds with ADAM17 inh; recombinant ADAM17, EDANS/DABCYL QFRET peptide cleavage; inhibition, % at 6.95 µM; 65% of 2,900 active; AID 743257;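 active = mean inhibition across replicates above the hit cutoff set in the primary screen, cut at about 8.5% in these data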;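 note: 0% = DMSO wells and 100% = marimastat wells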
* = called active by the depositor. Sampled rows, rich in hits. Any-hit rate of the full collection: about 4.6%.

Screening CC(C)[C@H](NC(=O)[C@@H]1CCCN1)C(=O)N1CCC2CCN(S(=O)(=O)c3ccccc3)CC21 (stereo not given in full) returned ADAM10 inh -5, KLK7 zymogen act 0 and ADAM17 inh -1.
For CCc1c(C)nc(SCC(N)=O)c(C#N)c1C the results were NR3A LBD binder 1, ADAM10 inh -8, KLK7 zymogen act 1, FAS TE block -2 and ADAM17 inh -2.
COC(=O)[C@@H]1N=C(c2ccc(OC)cc2)O[C@]12C(=O)N(Cc1cn(-c3ccccc3)nn1)c1cccc(Cl)c12 was read as ADAM10 inh 5, KLK7 zymogen act 0 and ADAM17 inh 1.
For O=C(N[C@H](C(=O)N1CCC[C@H]1C(=O)NC1CCCC1)C1CCCCC1)c1ccc(Cl)cc1Cl the results were ADAM10 inh 0, KLK7 zymogen act 0 and ADAM17 inh -1.
Screening COc1cc(C(O)c2nc(-c3cccc(C(C)C)c3)cs2)ccc1F (stereo not given) returned ADAM10 inh 20*, KLK7 zymogen act 0, FAS TE block 19, ADAM17 inh 11*, ADAM10 confirm 6, ADAM17 counter 2, ADAM10 counter 24* and ADAM17 confirm 13*.
For O=C(NCC1COc2ccccc2O1)c1cccc(S(=O)(=O)N2CCCCC2)c1 (stereo not given) the results were NR3A LBD binder 0, ADAM10 inh 5, KLK7 zymogen act 0, FAS TE block 27 and ADAM17 inh 3.
For COc1ccccc1CNS(=O)(=O)c1cc(-c2cc(C)no2)ccc1C(C)C the results were NR3A LBD binder -10, ADAM10 inh 32*, KLK7 zymogen act 0, FAS TE block 23, ADAM17 inh 11*, ADAM10 confirm 2, ADAM17 counter 1, ADAM10 counter 17 and ADAM17 confirm 12*.
CC(C)CC1O[C@@H](C)[C@@H]2CN3CCc4c([nH]c5ccccc45)[C@@H]3C[C@@H]2N1C (stereo not given in full) was read as ADAM10 inh -44, KLK7 zymogen act 1 and ADAM17 inh -12.
`CSc1ccccc1NC(=O)Nc1cccc(Cl)c1Cl` gave NR3A LBD binder -1, ADAM10 inh -6, KLK7 zymogen act 0, FAS TE block -14 and ADAM17 inh -4.
COc1ccc(C2(c3ccc(OC)cc3)NC(=O)N(CC(=O)Nc3cc(C)ccc3OC)C2=O)cc1 was read as NR3A LBD binder -6, ADAM10 inh 22*, KLK7 zymogen act 0, FAS TE block 22, ADAM17 inh 9.3*, ADAM10 confirm 7, ADAM17 counter 3, ADAM10 counter 33* and ADAM17 confirm 16*.
`CCCC[C@H]1C2CC(OC(=O)Nc3ccccc3)C(C2)[C@H]2CCCCN21` (stereo not given in full) gave ADAM10 inh -5, KLK7 zymogen act 0 and ADAM17 inh -6.
Screening Cc1ccc2c(c1)-n1c(nc3cc(C)ccc3c1=O)C(Cc1ccccc1)NC2=O (stereo not given) returned ADAM10 inh 21*, KLK7 zymogen act 1, ADAM17 inh 17*, ADAM10 confirm 6, ADAM17 counter 2, ADAM10 counter 7 and ADAM17 confirm 6.
For CCOC(=O)c1c(C)[nH]c(C)c1S(=O)(=O)NCCc1ccc(SC)cc1 the results were NR3A LBD binder 2, ADAM10 inh 8, KLK7 zymogen act 0, FAS TE block 3 and ADAM17 inh 2.
Screening CCOC(=O)c1c(C)[nH]c(C(=O)C(C)OC(=O)c2cccc(OCc3c(C)noc3C)c2)c1C (stereo not given) returned NR3A LBD binder -9, ADAM10 inh 30*, KLK7 zymogen act 0, FAS TE block 17, ADAM17 inh 13*, ADAM10 confirm 6, ADAM17 counter 2, ADAM10 counter 47* and ADAM17 confirm 23*.
CCCc1nc2ccccc2c(C(=O)OCC(=O)Nc2ccc(S(=O)(=O)N3CCOCC3)cc2)c1CC was read as NR3A LBD binder 18*, ADAM10 inh 40*, KLK7 zymogen act 0, FAS TE block 28, ADAM17 inh 18*, ADAM10 confirm 10, ADAM17 counter 4, ADAM10 counter 30* and ADAM17 confirm 18*.
Screening C=C[C@H]1C(C(=O)OCC)=CC[C@@H](c2ccccc2)N1S(=O)(=O)c1ccc(C)cc1 returned ADAM10 inh 28*, KLK7 zymogen act 1, FAS TE block 23, ADAM17 inh 13*, ADAM10 confirm 4, ADAM17 counter 1, ADAM10 counter 16 and ADAM17 confirm 7.
For CC(=O)Nc1ccc(S(=O)(=O)Nc2ccc3c(c2)OCCO3)cc1Cl the results were NR3A LBD binder 1, ADAM10 inh 5, KLK7 zymogen act 0, FAS TE block 4 and ADAM17 inh 0.
For Cc1ccc(Nc2nc(-c3cccnc3)nc3ccccc23)cc1 the results were NR3A LBD binder -2, ADAM10 inh -7, KLK7 zymogen act -1, FAS TE block 16 and ADAM17 inh -6.
For COc1ccc(CN(CCN2CCOCC2)C(=O)c2ccc(F)cc2F)cc1OC the results were ADAM10 inh -4, KLK7 zymogen act 1 and ADAM17 inh -1.
For COc1ccc(C(CC(=O)c2ccccc2)CC(=O)c2ccccc2)cc1 the results were NR3A LBD binder 1, ADAM10 inh 20*, KLK7 zymogen act 0, FAS TE block 34, ADAM17 inh 11*, ADAM10 confirm 2, ADAM17 counter 1, ADAM10 counter 5 and ADAM17 confirm 5.
COc1ccc(NC(=O)CN(Cc2ccccc2)Cc2ccccc2)cc1S(N)(=O)=O was read as NR3A LBD binder -3, ADAM10 inh 6, KLK7 zymogen act 0, FAS TE block -1 and ADAM17 inh -1.
Screening Cc1oc2c(cc(NS(=O)(=O)c3cccs3)c3ccccc32)c1C(=O)OC(C)C returned NR3A LBD binder 4, ADAM10 inh 24*, KLK7 zymogen act 0, FAS TE block 19, ADAM17 inh 9.7*, ADAM10 confirm 6, ADAM17 counter 3, ADAM10 counter 38* and ADAM17 confirm 14*.

Screening data deposited in PubChem BioAssay by several laboratories.
